Counter-ions that a name gives are not always drawn. A number with no mark means an inactive call.

The test has as its system primary human hepatic stellate cells (donor 1). Briefly: COL1A1 mRNA fold change vs DMSO (normalised to PSMB2); higher = more COL1A1 expression, active = hit call of the paper. The conditions noted are these: 48 h. The protocol: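 Secondary qRT-PCR screen in primary human HSCs (donor 1), 384-well plates, with compounds dispensed in quadruplicate and incubated for 48 h. Cells-to-CT lysates were used for multiplexed TaqMan qPCR of ACTA2 or COL1A1 with PSMB2 as reference. Fold changes versus DMSO come from a linear model (Ct_gene ~ Ct_PSMB2 + plate + chemical). A hit is defined as COL1A1 and ACTA2 FC <0.5 (FDR <0.05) with PSMB2 between 0.2 and 2.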
`CC#CCOC(=O)c1c(C)nc2sc3c(c2c1N)CCC(O)C3` (stereo not given) (33.3333 µM): the “COL1A1 mRNA fold change” value was 2.5.
To `CCc1cc2c(cc1CC)CC(NC[C@H](O)c1ccc(O)c3[nH]c(=O)ccc13)C2` [Indacaterol Maleate] (33.3333 µM) belongs 0.0797 (active); to `O=S(=O)(NCCNC/C=C/c1ccc(Br)cc1)c1cccc2cnccc12` [H-89, Dihydrochloride] (11.1 µM), 0.594; to `CN(C)Cc1c(C(=O)NCCOc2ccc(C(=O)NO)cc2)oc2ccccc12` (33.3333 µM), 0.0321 (active).
As for `CNCCC(Oc1ccc(C(F)(F)F)cc1)c1ccccc1` (stereo not given) [Fluoxetine hydrochloride] (33.3333 µM), the “COL1A1 mRNA fold change” value was 0.114 (active).
For `C[C@@H](Oc1cc(-c2cnn(C3CCNCC3)c2)cnc1N)c1c(Cl)ccc(F)c1Cl` (11.1 µM), the “COL1A1 mRNA fold change” value is 0.235 (active).
`C[C@@H](CN1CCC(n2c(=O)[nH]c3cc(Cl)ccc32)CC1)NC(=O)c1ccc2ccccc2c1` (33.3333 µM): the “COL1A1 mRNA fold change” value was 0.19.
With `CCOC(=O)C1=C(COCCN)NC(C)=C(C(=O)OC)C1c1ccccc1Cl` (stereo not given) (33.3333 µM), the “COL1A1 mRNA fold change” value is 0.437 (active).
Turning to `O=C(Nc1cc(C(F)(F)F)cc(C(F)(F)F)c1)c1cc(Cl)ccc1O` (33.3333 µM), the “COL1A1 mRNA fold change” value is 0.203 (active).
As for `Cc1ccc(S(=O)(=O)/C=C/C#N)cc1` (33.3333 µM), the “COL1A1 mRNA fold change” value was 0.394.
`COC(=O)C[C@](O)(CCCC(C)(C)O)C(=O)O[C@@H]1C(OC)=C[C@]23CCCN2CCc2cc4c(cc2[C@H]13)OCO4` [Homoharringtonine] (33.3333 µM): the “COL1A1 mRNA fold change” value is 0.0354 (active).
For the compound `NS(=O)(=O)C#Cc1ccccc1` [Pifithrin->m] (33.3333 µM), the “COL1A1 mRNA fold change” value is 0.18.
As to `CSc1ccc2c(c1)C(N1CCN(C)CC1)Cc1ccccc1S2` (stereo not given) [Methiothepin maleate] (33.3333 µM), the “COL1A1 mRNA fold change” value was 0.00214.
For `Cn1cc(C2=C(c3ccc(Cl)cc3Cl)C(=O)NC2=O)c2ccccc21` (33.3333 µM), the “COL1A1 mRNA fold change” value is 2.59.
On to `O=C(O[C@H]1CN2CCC1CC2)N1CCc2ccccc2[C@@H]1c1ccccc1` [Solifenacin succinate] (33.3333 µM), for which the “COL1A1 mRNA fold change” value was 0.375 (active).
As for `Cc1nc(Nc2ncc(C(=O)Nc3c(C)cccc3Cl)s2)cc(N2CCN(CCO)CC2)n1` (33.3333 µM), the “COL1A1 mRNA fold change” value is 0.446 (active).
The same measure for `CS(=O)(=O)CCNCc1ccc(-c2ccc3ncnc(Nc4ccc(OCc5cccc(F)c5)c(Cl)c4)c3c2)o1` (6.66667 µM): 1.41.
To `Cc1ccc(NC(=O)c2ccc(CN3CCN(C)CC3)cc2)cc1Nc1nc(-c2cccnc2)cs1` [Masitinib (AB1010, Masivet)] (6.66667 µM) belongs 1.31; to `NC[C@@H]1O[C@H](C23CC4CC(CC(C4)C2)C3)Cc2c1ccc(O)c2O` (33.3333 µM), 0.136.
To `CNCc1ccc(-c2cc(-c3nc(-c4ccc(S(=O)(=O)C(C)C)cc4)cnc3N)on2)cc1` (11.1 µM) belongs 0.0438; to `Clc1ccc(C2(c3ccc(-c4cn[nH]c4)cc3)CCNCC2)cc1` (33.3333 µM), 0.285 (active).
For `O=C(c1ccc(/C=C/c2n[nH]c3ccccc23)cc1)N1CCNCC1` (33.3333 µM), the “COL1A1 mRNA fold change” value is 0.0707.
The same measure for `Cc1cc(Nc2cc(N3CCN(C)CC3)nc(/C=C/c3ccccc3)n2)n[nH]1` (11.1 µM): 0.343.
With `COc1cc2nc(N3CCCN(C)CC3)nc(NC3CCN(Cc4ccccc4)CC3)c2cc1OC` (3.33333 µM), the “COL1A1 mRNA fold change” value was 0.0424 (active).
As for `COc1ccccc1OCCNCC(O)COc1cccc2[nH]c3ccccc3c12` (stereo not given) [Carvedilol] (33.3333 µM), the “COL1A1 mRNA fold change” value was 0.294.
Turning to `CN1CCN(Cc2ccc(-c3cnc4[nH]cc(-c5ccc6[nH]ccc6c5)c4c3)cc2)CC1` (6.66667 µM), the “COL1A1 mRNA fold change” value is 0.0518 (active).
In the case of `CN1CCC(CNc2ccc3ncc(-c4cccc(OC(F)(F)F)c4)n3n2)CC1` (6.66667 µM), the “COL1A1 mRNA fold change” value is 0.552.
Regarding `CCN(CC)CCCCNc1ncc2cc(-c3c(Cl)cccc3Cl)c(NC(=O)NC(C)(C)C)nc2n1` (33.3333 µM), the “COL1A1 mRNA fold change” value was 0.425 (active).
Take `[O-][S+](c1ccccc1)c1ccc2nnnn2n1` (stereo not given) (33.3333 µM): the “COL1A1 mRNA fold change” value is 0.0868.
Take `CC[C@@H]1C(=O)N(C)c2cnc(Nc3ccc(C(=O)NC4CCN(C)CC4)cc3OC)nc2N1C1CCCC1` (33.3333 µM): the “COL1A1 mRNA fold change” value is 0.0466.
Regarding `CC(C)NCCCn1c(Sc2cc3c(cc2I)OCO3)nc2c(N)ncnc21` (33.3333 µM), the “COL1A1 mRNA fold change” value was 0.844.
As for `CNc1nccc(-c2cccnc2Oc2cc(C(=O)Nc3cccc(C(F)(F)F)c3)ccc2C)n1` (33.3333 µM), the “COL1A1 mRNA fold change” value was 0.618.
On to `CC(C)c1ccc(C(=O)c2cccs2)c(SCCCCCCCCN(C)C)n1` (33.3333 µM), for which the “COL1A1 mRNA fold change” value is 0.429.
In the case of `CCCCc1oc2ccccc2c1C(=O)c1cc(I)c(OCCN(CC)CC)c(I)c1` (33.3333 µM), the “COL1A1 mRNA fold change” value is 0.057 (active).
For the compound `CC(/C=C/C(=O)NO)=C\[C@@H](C)C(=O)c1ccc(N(C)C)cc1` [Trichostatin A] (3.33333 µM), the “COL1A1 mRNA fold change” value was 0.405 (active).
As for `CN(C)C/C=C(/c1ccc(Br)cc1)c1cccnc1` [Zimelidine dihydrochloride] (11.1 µM), the “COL1A1 mRNA fold change” value is 2.1.
Turning to `CCC/C=C\C=C/C(=O)N[C@@H](CC(N)=O)C(=O)NC(CC(N)=O)C(=O)N[C@@H](C(=O)N[C@H](CCCN)C(=O)N[C@@H](C(=O)N[C@@H](C(=O)N[C@@H](C(=O)N[C@H](C(=O)N[C@@H](Cc1ccccc1)C(=O)N[C@H](CCCN)C(=O)NC(C(=O)N[C@H](C(=O)NC(C(=O)NCC(=O)N[C@@H](CC(C)C)C(=O)N[C@H](C)C(=O)NC(C(=O)O)C1CCC(O)C(Cl)C1)C1CCC(O)CC1)[C@H](C)O)C1CCC(O)CC1)[C@H](C)O)C1CCC(O)CC1)C1CCC(O)CC1)[C@H](C)O)C1CCC(O)CC1` (stereo not given in full) (33.3333 µM), the “COL1A1 mRNA fold change” value is 1.59.
`COC(=O)N[C@H](C(=O)N1CCC[C@H]1c1ncc(-c2ccc(-c3ccc(-c4cnc([C@@H]5CCCN5C(=O)[C@@H](NC(=O)OC)C(C)C)[nH]4)cc3)cc2)[nH]1)C(C)C` (33.3333 µM): the “COL1A1 mRNA fold change” value was 0.0176.
As to `CCCCCCCCCCCCC/C=C/[C@@H](O)[C@H](CO)N(C)C` [N,N-Dimethylsphingosine] (3.33333 µM), the “COL1A1 mRNA fold change” value is 0.928.
To `CCCCCCCCCCCCCCCCn1cc[n+](Cc2ccccc2)c1C` (11.1 µM) belongs 0.155.

The values above are taken from the supplement of paper PMC9135407.
